Results taken from PubChem BioAssay (NCATS).
Inconclusive results are not listed. The source made the active and inactive calls. Calls come from the whole dose curve; as a rule, active = well fitted curve in the direction sought with a large enough effect; inconclusive = small, poorly fitted or top-dose-only effect, or another doubt; inactive = no such curve, though single readings can be large; an effect the other way counts as inactive or inconclusive.

Tests used:
[1] = qHTS of pediatric cancer cell lines to identify multiple opportunities for drug repurposing: Primary screen for U-2 OS cells (AID 1347096); note: nearly all actives have a fitted effect of over 50% in size
Procedure, shortened: (§1)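 Cells (500-1,000/well) in growth media were settled 5 h at 37 degrees C, then given compounds for 48 h. Viability was read as CellTiter-Glo luminescence. Primary runs used MIPE at 11 points (0.78 nM-46 µM) and NPC at 8 points (0.59 nM-46 µM); follow-ups used 11 points.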

[2] = qHTS of pediatric cancer cell lines to identify multiple opportunities for drug repurposing: Primary screen for Saos-2 cells (AID 1347097); note: nearly all actives have a fitted effect of over 40% in size
Procedure, shortened: (§2)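 Quantitative HTS format: each compound titrated (MIPE 11 points from 0.78 nM, NPC 8 points from 0.59 nM) onto cells plated 5 hours earlier. After 48 h at 37 degrees C, CellTiter-Glo luminescence was recorded.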

[3] = qHTS of pediatric cancer cell lines to identify multiple opportunities for drug repurposing: Primary screen for SK-N-SH cells (AID 1347098);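 note: DMSO served as neutral control and bortezomib at 2.3 µM as positive control; nearly all actives have a fitted effect of over 65% in size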
Procedure, shortened: (§3)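 Cells (500-1,000/well) rested 5 h, then received compounds for 48 h; metabolically active cells were measured by CellTiter-Glo luminescence. Final concentrations spanned up to 46 µM (MIPE, 11-point) or 0.59 nM-46 µM (NPC, 8-point) in primary screens, 11-point in follow-ups.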

[4] = qHTS of pediatric cancer cell lines to identify multiple opportunities for drug repurposing: Primary screen for NB1643 cells (AID 1347099); note: nearly all actives have a fitted effect of over 50% in size
Procedure, shortened: as §2

[5] = qHTS of pediatric cancer cell lines to identify multiple opportunities for drug repurposing: Primary screen for LAN-5 cells (AID 1347100)
Procedure, shortened: as §1

[6] = qHTS of pediatric cancer cell lines to identify multiple opportunities for drug repurposing: Primary screen for BT-12 cells (AID 1347101); note: nearly all actives have a fitted effect of over 25% in size
Procedure, shortened: as §3

[7] = qHTS of pediatric cancer cell lines to identify multiple opportunities for drug repurposing: Primary screen for Rh18 cells (AID 1347102); note: nearly all actives have a fitted effect of over 65% in size
Procedure, shortened: as §1

[8] = qHTS of pediatric cancer cell lines to identify multiple opportunities for drug repurposing: Primary screen for OHS-50 cells (AID 1347103); note: nearly all actives have a fitted effect of over 40% in size
Procedure, shortened: as §3

[9] = qHTS of pediatric cancer cell lines to identify multiple opportunities for drug repurposing: Primary screen for RD cells (AID 1347104); note: nearly all actives have a fitted effect of over 55% in size
Procedure, shortened: as §2

[10] = qHTS of pediatric cancer cell lines to identify multiple opportunities for drug repurposing: Primary screen for MG 63 (6-TG R) cells (AID 1347105); note: nearly all actives have a fitted effect of over 50% in size
Procedure, shortened: as §2

[11] = qHTS of pediatric cancer cell lines to identify multiple opportunities for drug repurposing: Primary screen for control Hh wild type fibroblast cells (AID 1347106);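 note: series mostly up to about 46 µM; a drop in luminescence marks cytotoxicity and a rise apparent proliferation; nearly all actives have a fitted effect of over 55% in size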
Procedure, shortened: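 Viability after 48 h compound treatment at 37C, 500-1,000 cells/well, read as ATP luminescence with CellTiter-Glo. Primary screens used 11-point (MIPE, 0.78 nM-46 µM) or 8-point (NPC, 0.59 nM-46 µM) final concentrations; follow-up screens used 11-point dilutions.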

[12] = qHTS of pediatric cancer cell lines to identify multiple opportunities for drug repurposing: Primary screen for Rh30 cells (AID 1347107); note: series mostly up to about 46 µM; nearly all actives have a fitted effect of over 75% in size
Procedure, shortened: as §1

[13] = qHTS of pediatric cancer cell lines to identify multiple opportunities for drug repurposing: Primary screen for Rh41 cells (AID 1347108);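 note: series mostly up to about 46 µM; luminescence drop marks cytotoxic hits; nearly all actives have a fitted effect of over 70% in size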
Procedure, shortened: as §2

Measured: Potency

O=S(=O)(O)c1ccc(O)cc1
inactive: [1] | [2] | [3] | [4] | [5] | [6] | [7] | [8] | [9] | [10] | [11] | [12] | [13]

COc1ccccc1N1CCN(CCCCNC(=O)c2ccc(-c3ccc(C(C)=O)cc3)cc2)CC1
inactive: [1] | [2] | [3] | [4] | [5] | [6] | [7] | [8] | [9] | [10] | [11] | [12]

C/C=C/c1ccc(O)c(OC)c1
inactive: [1] | [2] | [3] | [4] | [5] | [6] | [7] | [8] | [9] | [10] | [11] | [12] | [13]

CC(=C(CCOC(=O)C(C)C)SSC(CCOC(=O)C(C)C)=C(C)N(C=O)Cc1cnc(C)nc1N)N(C=O)Cc1cnc(C)nc1N
inactive: [1] | [2] | [3] | [4] | [5] | [6] | [7] | [8] | [9] | [10] | [11] | [12] | [13]

CC(=O)Nc1ncc([N+](=O)[O-])s1
inactive: [1] | [2] | [3] | [4] | [5] | [6] | [7] | [8] | [9] | [10] | [11] | [12]

Cc1cc(C)cc(OCC2CNC(=O)O2)c1 (stereo unspecified)
inactive: [1] | [2] | [3] | [4] | [5] | [6] | [7] | [8] | [9] | [10] | [11] | [12]

CCC(Cc1c(I)cc(I)c(N)c1I)C(=O)O (stereo unspecified)
inactive: [1] | [2] | [3] | [4] | [5] | [6] | [7] | [8] | [9] | [10] | [11] | [12] | [13]

COc1cc(C)nc(-n2nc(C)cc2OC)n1
inactive: [1] | [2] | [3] | [4] | [5] | [6] | [7] | [8] | [9] | [10] | [11] | [12] | [13]

COP(=O)(OC)OC(c1ccc(Cl)cc1)P(=O)(OC)OC (stereo unspecified)
inactive: [1] | [2] | [3] | [4] | [5] | [6] | [7] | [8] | [9] | [10] | [12] | [13]

CC(=O)Nc1ccc(CC(=O)O)cc1
inactive: [1] | [2] | [3] | [4] | [5] | [6] | [7] | [8] | [9] | [10] | [12] | [13]

CC(C)CCCC(C)N (stereo unspecified)
inactive: [1] | [2] | [3] | [4] | [5] | [6] | [7] | [8] | [9] | [10] | [12] | [13]

CC(=O)N[C@@H](CCC(=O)O)C(=O)O
inactive: [1] | [2] | [3] | [4] | [5] | [6] | [7] | [8] | [9] | [10] | [12] | [13]

C=C[C@H]1CN2CC[C@H]1C[C@@H]2[C@@H](O)c1ccnc2ccc(OC)cc12
inactive: [1] | [2] | [3] | [4] | [5] | [6] | [7] | [8] | [9] | [10] | [11] | [12] | [13]

O=C1C(O)=C(O)C(=O)C(O)=C1O
inactive: [1] | [2] | [3] | [4] | [5] | [6] | [7] | [8] | [9] | [10] | [11] | [12] | [13]

COc1cc(O)c(C(=O)c2ccccc2)cc1S(=O)(=O)O
inactive: [1] | [2] | [3] | [4] | [5] | [6] | [7] | [8] | [9] | [10] | [12] | [13]

C[N+]1(C)CCC(=C(c2ccccc2)c2ccccc2)CC1
inactive: [1] | [2] | [3] | [4] | [5] | [6] | [7] | [8] | [9] | [10] | [11] | [12] | [13]

CCCCC(CC)COC(=O)c1ccc(N(C)C)cc1 (stereo unspecified)
inactive: [1] | [2] | [3] | [4] | [5] | [6] | [7] | [8] | [9] | [10] | [11] | [12] | [13]

COc1ccc(-c2cc(C(F)F)nn2-c2ccc(S(N)(=O)=O)cc2)cc1F
inactive: [1] | [2] | [3] | [4] | [5] | [6] | [7] | [8] | [9] | [10] | [11] | [12] | [13]

CC(=O)OCC1=C(C(=O)O)N2C(=O)[C@@H](NC(=O)CSc3ccncc3)[C@H]2SC1
inactive: [1] | [2] | [3] | [4] | [5] | [6] | [7] | [8] | [9] | [10] | [11] | [12] | [13]

Cc1ncc(CO)c(C=O)c1O
inactive: [1] | [2] | [3] | [4] | [5] | [6] | [7] | [8] | [9] | [10] | [11] | [12]

COc1cc(C(=O)N2CCCCCCC2)cc(OC)c1OC
inactive: [1] | [2] | [3] | [4] | [5] | [6] | [7] | [8] | [9] | [10] | [11] | [12]

NCCNc1cccc2ccccc12
inactive: [1] | [2] | [3] | [4] | [5] | [6] | [7] | [8] | [9] | [10] | [11] | [12] | [13]

CC(C)(C)NCC(O)COc1cccc2c1C[C@H](O)[C@H](O)C2 (stereo partly specified)
inactive: [1] | [2] | [3] | [4] | [5] | [6] | [7] | [8] | [9] | [10] | [11] | [12] | [13]

COc1ccc(S(=O)(=O)N2c3ccc(Cl)cc3[C@@](O)(c3ccccc3Cl)[C@H]2C(=O)N2CCC[C@@H]2C(N)=O)cc1OC
inactive: [1] | [2] | [3] | [4] | [5] | [6] | [7] | [8] | [9] | [10] | [11] | [12] | [13]

OC1C(O)C(O)C(O)C(O)C1O (stereo unspecified)
inactive: [1] | [2] | [3] | [4] | [5] | [6] | [7] | [8] | [9] | [10] | [12] | [13]

Oc1ccccc1C=NCc1ccccc1
inactive: [1] | [2] | [3] | [4] | [5] | [6] | [7] | [8] | [9] | [10] | [11] | [12]

O=C(Nc1ccc([N+](=O)[O-])cc1)Nc1ccc([N+](=O)[O-])cc1
inactive: [1] | [2] | [3] | [4] | [5] | [6] | [7] | [8] | [9] | [10] | [11] | [12] | [13]

NCCNC(=O)c1ccc(Cl)cn1
inactive: [1] | [2] | [3] | [4] | [5] | [6] | [7] | [8] | [9] | [10] | [11] | [12] | [13]

CCCCCCCCCCCCCCCC(=O)O
inactive: [1] | [2] | [3] | [4] | [5] | [6] | [7] | [8] | [9] | [10] | [11] | [12] | [13]

COc1cc(NS(=O)(=O)c2ccc(N)cc2)ncn1
inactive: [1] | [2] | [3] | [4] | [5] | [6] | [7] | [8] | [9] | [10] | [11] | [12]

CCCCCCCCOc1ccc(C(=O)c2ccccc2)c(O)c1
inactive: [1] | [2] | [3] | [4] | [5] | [6] | [7] | [8] | [9] | [10] | [11] | [12] | [13]

Nc1nc(N)c(-c2ccccc2)s1
inactive: [1] | [2] | [3] | [4] | [5] | [6] | [7] | [8] | [9] | [10] | [11] | [12] | [13]

NC1CCN(c2nc3c(cc2F)c(=O)c(C(=O)O)cn3-c2ccc(F)cc2F)C1 (stereo unspecified)
inactive: [1] | [2] | [3] | [4] | [5] | [6] | [7] | [8] | [9] | [10] | [11] | [12] | [13]

CC(=O)NO
inactive: [1] | [2] | [3] | [4] | [5] | [6] | [7] | [8] | [9] | [10] | [11] | [12] | [13]

Cc1cccc(C)c1NC(=O)CN1CCCC1
inactive: [1] | [2] | [3] | [4] | [5] | [6] | [7] | [8] | [9] | [10] | [12] | [13]

CCCCOC(=O)CC(CC(=O)OCCCC)(OC(C)=O)C(=O)OCCCC
inactive: [1] | [2] | [3] | [4] | [5] | [6] | [7] | [9] | [10] | [11] | [12] | [13]

CCCCC(CC)COC(=O)/C=C/c1ccc(OC)cc1 (stereo unspecified)
inactive: [1] | [2] | [3] | [4] | [5] | [6] | [9] | [10] | [11] | [12] | [13]

CC(C(=O)O)c1cccc(Oc2ccccc2)c1 (stereo unspecified)
inactive: [1] | [2] | [3] | [4] | [5] | [6] | [8] | [9] | [10] | [12] | [13]

Clc1cccc(C(c2ccc3nc[nH]c3c2)n2ccnc2)c1 (stereo unspecified)
inactive: [1] | [2] | [3] | [4] | [5] | [6] | [7] | [8] | [11] | [12] | [13]
